# In PubChem BioAssay:
# The source made the active and inactive calls. Unless noted, no rule for the calls is given here.
# How the values were obtained:
# [1] = A549 cell viability effects, profiling panel, calcein-AM fluorescence, 48 h, basal (AID 1162); conditions: higher = more signal; also: test concentration not given here
# [2] = adipocyte viability effects, profiling panel, cell-based, 3T3-L1 adipocytes, calcein-AM fluorescence, 48 h, basal (AID 1163); conditions: 3T3-L1 adipocytes viability, higher = more signal; also: test concentration not given here
# [3] = HepG2 cell viability effects, profiling panel, calcein-AM fluorescence, 48 h, basal (AID 1164); conditions: higher = more signal; also: test concentration not given here
# [4] = MM1S cell viability effects, profiling panel, calcein-AM fluorescence, 48 h, basal (AID 1165); conditions: higher = more signal;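 also: viability of MM1S multiple myeloma cells under basal unstimulated conditions; test concentration not given here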
# [5] = basal RPMI8226 viability, no added stimulus, profiling panel, cell-based, calcein-AM fluorescence, 48 h, PK04 Diversity Set (AID 1166); conditions: RPMI8226 myeloma viability, higher = more signal;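 also: cells grown under basal conditions without added stimulus; test concentration not given here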
# [6] = basal HepG2 mitochondrial membrane potential changes, profiling panel, cell-based, JC-1 fluorescence, 24 h, 100 nL compound (AID 1167); conditions: higher = more signal; also: test concentration not given here
# [7] = basal 3T3-L1 adipocyte mitochondrial potential changes, profiling panel, cell-based, JC-1 fluorescence, 3T3-L1 adipocytes, 24 h, 100 nL compound (AID 1168); conditions: JC-1 mitochondrial fluorescence, higher = more signal, called active from +8 up or from −8 down; also: test concentration not given here
# [8] = basal RPMI8226 mitochondrial membrane potential changes, profiling panel, cell-based, JC-1 fluorescence, 24 h, 100 nL compound (AID 1169); conditions: RPMI8226 myeloma, JC-1 mitochondrial potential fluorescence, higher = more signal; also: test concentration not given here
# [9] = basal MM1S mitochondrial membrane potential changes, profiling panel, cell-based, JC-1 fluorescence, 24 h, 100 nL compound (AID 1170); conditions: higher = more signal; also: test concentration not given here
# [10] = A549 lung cancer cell viability effects, profiling panel, resazurin fluorescence, 24 h, PK04 Diversity Set (AID 1171); conditions: higher = more signal, called active from +8 up or from −8 down; also: test concentration not given here
# [11] = HepG2 liver cancer cell viability effects, profiling panel, resazurin fluorescence, 24 h, PK04 Diversity Set (AID 1172); conditions: higher = more signal; also: test concentration not given here
# [12] = basal S. cerevisiae growth modulation, no modifier, primary screen, OD600, strain BY4716, 24 h, basal condition (AID 1173); conditions: OD600, 24 h, higher = more signal, called active from +8 up or from −8 down
# [13] = MM1S myeloma cell viability, profiling panel, resazurin fluorescence, basal, 24 h, PK04 Diversity Set (AID 1174); conditions: higher = more signal, called active from +8 up or from −8 down;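 also: MM1S multiple myeloma cell line; test concentration not given here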
# [14] = target: Dihydroorotate dehydrogenase (quinone), mitochondrial (Plasmodium falciparum (isolate 3D7)) (UniProt Q08210); experiment: PfDHODH enzyme inhibitors, primary screen, biochemical, C-terminal His tag, absorbance 600 nm (AID 1175); conditions: DCIP absorbance 600 nm, higher = more signal, called active from +8 up or from −8 down;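 also: recombinant parasite enzyme with a five histidine tag at its C terminus; test concentration not given here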
# Dihydroorotate dehydrogenase (quinone), mitochondrial (Plasmodium falciparum (isolate 3D7)), sequence (Q08210 whole entry, looked up): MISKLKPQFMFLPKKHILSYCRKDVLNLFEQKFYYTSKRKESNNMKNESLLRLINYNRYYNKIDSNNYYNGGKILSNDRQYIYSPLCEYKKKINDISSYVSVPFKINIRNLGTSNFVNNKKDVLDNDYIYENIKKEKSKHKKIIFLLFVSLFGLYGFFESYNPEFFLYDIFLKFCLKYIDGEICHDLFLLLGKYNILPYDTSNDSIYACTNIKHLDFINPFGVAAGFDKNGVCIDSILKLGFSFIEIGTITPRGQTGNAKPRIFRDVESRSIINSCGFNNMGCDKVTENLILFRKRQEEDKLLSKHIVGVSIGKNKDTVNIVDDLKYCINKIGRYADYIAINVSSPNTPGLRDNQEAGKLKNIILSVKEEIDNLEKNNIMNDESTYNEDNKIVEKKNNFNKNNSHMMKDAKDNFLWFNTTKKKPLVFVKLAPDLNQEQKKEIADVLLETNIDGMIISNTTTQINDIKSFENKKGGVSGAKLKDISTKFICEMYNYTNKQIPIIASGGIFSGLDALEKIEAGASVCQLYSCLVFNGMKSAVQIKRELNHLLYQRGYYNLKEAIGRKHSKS
# [15] = P. aeruginosa biofilm formation inhibitors, primary screen, strain PAO1, LB-PBS medium, absorbance 600 nm (AID 1176); also: test concentration not given here; conditions: P. aeruginosa PAO1 growth/biofilm, A600, 12 h; higher = more signal
# [16] = S. cerevisiae RM11-1a growth modifiers, primary screen, strain RM11-1a, OD600, basal, 24 h (AID 1177); conditions: OD600, 24 h, higher = more signal, called active from +8 up or from −8 down;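 also: cultures grown under basal conditions with no added stressor; test concentration not given here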
# [17] = E. coli acrAB mutant growth effects, primary screen, E. coli filamentation inducers, strain DRC39, OD650, 24 h (AID 1178); conditions: higher = more signal, called active from +8 up or from −8 down;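 also: growth measured as culture turbidity by optical density at 650 nm; test concentration not given here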
# [18] = E. coli acrAB mutant growth effects, primary screen, E. coli filamentation inducers, strain DRC39, OD650, 48 h (AID 1179);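 also: screen aims at cell division blockers that make cells filament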; conditions: E. coli DRC39 delta-acrAB growth, higher = more signal, called active from +8 up or from −8 down
# [19] = RPMI8226 myeloma cell viability, profiling panel, resazurin fluorescence, basal, 24 h, PK04 Diversity Set (AID 1180); conditions: higher = more signal;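 also: RPMI8826 multiple myeloma cell line at 5000 cells per well; test concentration not given here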
# [20] = target: E3 ubiquitin-protein ligase XIAP (Homo sapiens) (UniProt P98170); experiment: XIAP binders, primary screen, biophysical, small-molecule microarray, fluorescence 635 nm (AID 1181); conditions: small-molecule microarray binding, higher = more signal;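 also: score merges 667 nm emission and signal to noise over triplicate slides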
# E3 ubiquitin-protein ligase XIAP (Homo sapiens), sequence (P98170 whole entry, looked up): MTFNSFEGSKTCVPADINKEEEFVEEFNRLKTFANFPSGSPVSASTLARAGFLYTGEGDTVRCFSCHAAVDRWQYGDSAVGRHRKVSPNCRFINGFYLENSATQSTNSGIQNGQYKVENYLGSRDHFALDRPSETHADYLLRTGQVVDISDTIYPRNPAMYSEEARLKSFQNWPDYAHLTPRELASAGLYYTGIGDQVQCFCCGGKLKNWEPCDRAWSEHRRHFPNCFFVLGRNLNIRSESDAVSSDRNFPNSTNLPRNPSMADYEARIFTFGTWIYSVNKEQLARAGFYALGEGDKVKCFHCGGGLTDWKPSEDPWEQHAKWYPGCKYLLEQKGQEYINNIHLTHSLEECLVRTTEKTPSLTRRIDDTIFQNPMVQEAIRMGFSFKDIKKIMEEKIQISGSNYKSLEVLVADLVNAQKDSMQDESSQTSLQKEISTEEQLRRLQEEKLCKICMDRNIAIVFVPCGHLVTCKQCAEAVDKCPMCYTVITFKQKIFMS
SMILES,z-score [1],z-score [2],z-score [3],z-score [4],z-score [5],z-score [6],z-score [7],z-score [8],z-score [9],z-score [10],z-score [11],z-score [12],z-score [13],composite z-score [14],z-score [15],z-score [16],z-score [17],z-score [18],z-score [19],composite z-score [20]
CO[C@H]1COC(=O)CC=C[C@H](C)[C@@H](OC)COC(=O)[C@@H](C)NC(=O)CC=C[C@@H]1C,0.181,0.0797,-1.72,-0.227,0.0777,-0.0888,-1.76 (inactive),-0.244,-0.582,0.66 (inactive),0.789,-0.774 (inactive),1.01 (inactive),-0.355 (inactive),-0.491 (inactive),-0.937 (inactive),0.0013 (inactive),-0.597 (inactive),0.808,-0.244
CCN1C(=O)[C@H]2[C@H]3[C@H](O)[C@H](O)CC(=NOC[C@H]4O[C@H](c5ccccc5)C=C[C@@H]4Oc4ccc(OC)cc4)[C@@H]3CC[C@H]2C1=O,0.964,-0.471,0.644,-1.98,-2.23,-0.627,0.0264 (inactive),-1.24,-0.409,-0.531 (inactive),-0.985,-0.933 (inactive),-0.641 (inactive),-0.953 (inactive),0.241 (inactive),0.635 (inactive),0.602 (inactive),0.923 (inactive),-1.04,0.0617
Cc1ccc(S(=O)(=O)N[C@H]2COC(=O)CC=C[C@@H](C)COC(=O)CC=C[C@@H]2C)cc1,0.409,-0.203,0.0995,0.0438,0.219,0.247,-0.393 (inactive),-0.0798,-0.197,0.258 (inactive),-0.118,-0.603 (inactive),0.186 (inactive),-0.765 (inactive),-0.319 (inactive),0.313 (inactive),0.0613 (inactive),-0.0105 (inactive),0.108,-0.239
O=C1CCCC=C1C(O)CCCCBr (stereo not given),-1.75,0.593,-4.6,-3.52,-3.71,-0.504,0.482 (inactive),-0.967,-3.04,-2.06 (inactive),-1.4,-17.6 (active),-8.08 (active),-1.39 (inactive),1.43 (inactive),-2.66 (inactive),0.48 (inactive),0.557 (inactive),-4.3,-0.193
CC(C)(C)N1C(=O)[C@H]2[C@H]3[C@H](O)[C@H](O)CC(=NO[C@@H]4O[C@H](CO)[C@@H](O)[C@H](O)[C@H]4O)[C@H]3CC[C@H]2C1=O,-2.09,1.08,-2.16,-2.93,-3.96,-1.68,-1.81 (inactive),-0.344,-0.447,-0.817 (inactive),-0.849,-1.3 (inactive),-0.623 (inactive),-0.982 (inactive),1.15 (inactive),0.339 (inactive),-0.341 (inactive),-1.45 (inactive),-0.817,-0.142
COC(=O)CC=C[C@@H](C)[C@@H](C=NOC[C@H]1O[C@H](c2ccccc2)C=C[C@@H]1Oc1ccc(OC)cc1)NS(=O)(=O)c1ccc(C)cc1,-1.31,-0.486,-0.43,-1.7,-1.2,0.0495,-1.06 (inactive),0.689,-0.077,-0.374 (inactive),-0.659,0.642 (inactive),-0.0907 (inactive),0.0727 (inactive),-0.0781 (inactive),0.0674 (inactive),-1.01 (inactive),-0.913 (inactive),-0.189,-0.167
CCc1cc2c(nc1CC)CCN(CCC(C)=NO[C@H](C)c1cn([C@@H]3COC[C@H]3O)nn1)C2,0.821,-0.744,1.75,0.546,-0.329,0.338,0.367 (inactive),-0.121,-0.676,-0.574 (inactive),-0.51,0.485 (inactive),-1.4 (inactive),-0.0125 (inactive),-0.643 (inactive),0.431 (inactive),0.415 (inactive),0.741 (inactive),-0.828,0.0368
CCOC(=O)[C@H](CC(C)C)NC(=O)CCC1CC(OC(=O)NCCc2ccc(F)cc2)CC2(CCCC(COC(=O)NCCC(C)C)O2)O1 (stereo not given in full),-0.646,0.174,0.0995,0.773,-0.479,-0.488,0.152 (inactive),0.248,-0.00687,0.0692 (inactive),-0.566,1.2 (inactive),0.214 (inactive),0.322 (inactive),0.532 (inactive),0.821 (inactive),0.334 (inactive),-0.139 (inactive),0.398,0.0938
